Assay outcomes: PubChem BioAssay, National Center for Advancing Translational Sciences (NCATS)
Sfp PPTase inh: Sfp phosphopantetheinyl transferase inhibition. Q9F4F7. Biochemical Sfp PPTase activity, qHTS. Potency, µM, for inactives: largest response in the series, negative = inhibition, actives largely listed as inhibitors. 310,000 compounds, 3.5% hits. AID 1490;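 note: the enzyme is Sfp with the accession as filed and its product quenches rhodamine fluorescence; 0% = enzyme reaction without inhibitor and -100% = no enzyme wells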
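Buffer: 50 mM Hepes-Na pH 7.6, 10 mM MgCl2, 0.01% Nonidet P-40, 0.01% BSA. Enzyme 15 nM, pre-exposed to compound 15 min; substrates then added and fluorescence change tracked over 30 min.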
12-LOX inh: inhibitors of human 12S-lipoxygenase ALOX12; P18054; purified 12hLO, xylenol orange hydroperoxide absorbance; Potency, µM (highest dose often 108 µM), inactives show top-dose activity change, negative = inhibition, actives largely listed as inhibitors; 580,000 compounds, 1.1% hits; AID 1671190
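Purified human 12hLO at 150 nM in 25 mM Hepes, 0.01% Triton X-100, pH 7.0, preincubated 15 min at room temperature with compound. Reaction started with 40 uM arachidonic acid, 30 min at room temperature. Hydroperoxide measured by Fe-xylenol orange, 573/405 nm absorbance ratio.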
PLK1 PBD inh: blocks phosphopeptide binding to human PLK1 polo-box domain. Plk1 PBD binding of FITC phosphopeptide, fluorescence polarization. Potency, µM, for inactives: max response, negative = inhibition, hits mostly inhibitors. 360,000 compounds, 2.8% hits; note: series mostly up to about 57 µM; nearly all actives have a fitted effect of over 65% in size
Target sequence (P53350 whole entry, looked up, the tested form may be a part): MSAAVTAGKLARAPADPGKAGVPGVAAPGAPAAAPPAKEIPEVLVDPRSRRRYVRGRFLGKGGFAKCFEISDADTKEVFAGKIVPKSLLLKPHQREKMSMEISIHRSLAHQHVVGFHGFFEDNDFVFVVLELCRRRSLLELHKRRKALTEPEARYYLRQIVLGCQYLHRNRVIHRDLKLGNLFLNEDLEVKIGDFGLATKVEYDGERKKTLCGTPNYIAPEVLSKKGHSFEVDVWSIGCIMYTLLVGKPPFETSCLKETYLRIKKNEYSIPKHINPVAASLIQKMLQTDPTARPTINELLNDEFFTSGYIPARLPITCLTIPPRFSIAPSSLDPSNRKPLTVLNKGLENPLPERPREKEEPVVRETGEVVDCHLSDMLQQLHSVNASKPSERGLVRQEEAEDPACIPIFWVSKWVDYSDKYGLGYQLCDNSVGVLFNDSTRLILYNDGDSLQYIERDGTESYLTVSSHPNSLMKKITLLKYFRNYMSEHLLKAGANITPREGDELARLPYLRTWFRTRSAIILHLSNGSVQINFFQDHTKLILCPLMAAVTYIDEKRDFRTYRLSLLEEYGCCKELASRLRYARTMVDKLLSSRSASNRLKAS
VDR inh: vitamin D3 receptor (human) inhibition. VDR-SRC2-3 peptide fluorescence polarization, 2 h. Potency, µM, inactives show max response, negative = inhibition, hits mostly inhibitors. 400,000 compounds, 0.93% hits
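VDR–SRC2-3 interaction, FP format. Cmpds 23 nl via pintool, brief spin, 2 h ambient incubation.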
* hit, by the source's call; ? = inconclusive; / = no result shown; [ ] = dose if it differs, or a comment. An excerpt weighted towards active compounds, which were near 4.2% of everything screened. Calls come from the whole dose curve; as a rule, active = well fitted curve in the direction sought with a large enough effect; inconclusive = small, poorly fitted or top-dose-only effect, or another doubt; inactive = no such curve, though single readings can be large; an effect the other way counts as inactive or inconclusive. Unless noted, % is set by controls: 0 for no effect and ±100 for the full control effect; potency is the fitted concentration of half-maximal effect.

SMILES	Sfp PPTase inh	12-LOX inh	PLK1 PBD inh	VDR inh
CCOC(=O)C1=C(NC(=S)NC(=O)c2ccccc2)c2ccccc2CC1(C)CC (stereo not given)	8.5%	15.8µM*	-17.0%	-13.1%
CCCCCCCCc1nc(=S)[nH][nH]1	20µM*	?	?	-1.9%
CCNC(=S)NS(=O)(=O)c1ccccc1	79.4µM*	?	?	4.0%
CN(C)NC(=S)NC1CC2CCC1C2 (stereo not given)	-13.0%	17.8µM*	2.2%	-1.6%
O=C(O)/C=C/C(=O)NCCCc1ccccc1	14.7%	?	26.7µM*	-15.0%
CC(NC(=O)c1ccco1)c1nc2ccccc2n1Cc1ccc(Br)cc1 (stereo not given)	/	-4.8%	/	/
CC(C)OCCCn1c(=S)[nH]c2ncccc2c1=O	-10.2%	-23.8%	-29.7%	-17.5%
NC(=O)c1cc[n+](CC2=C(C(=O)O)N3C(=O)[C@@H](NC(=O)C(c4ccccc4)S(=O)(=O)[O-])[C@H]3SC2)cc1 (stereo not given in full)	10.7%	/	4.74µM*	-22.4%
Cc1ccc(CC(=O)NCc2ccc(Cl)cc2)cc1	11.1%	-1.1%	15µM*	?
CC(C)C1C(c2ccccc2)N(C)C(c2ccccc2)CC1(O)c1ccccc1 (stereo not given)	21.4%	-13.2%	1.4%	-3.5%
CCN(c1ccccc1)S(=O)(=O)c1ccc(N2CCN(c3ccc(OC)cc3)CC2)nc1	/	18.6%	-5.2%	-16.9%
CCS(=O)(=O)N1CCN(S(=O)(=O)c2ccc3ccccc3c2)CC1	10.1%	75.9%	-11.0%	6.4%
CCC1CCCCN1C(=O)c1ccc(OC)c(OC2CCN(C(C)=O)CC2)c1 (stereo not given)	6.8%	0.0%	-10.7%	-3.3%
S=C(NCCSCc1c(Cl)cccc1Cl)Nc1ccccc1	-0.8%	35.5µM*	-7.5%	1.6%
O=C(NC(=S)Nc1ccc(O)cc1)c1ccccc1Cl	-20.4%	-23.0%	0.5%	-4.0%
CN(C(=O)NC(=O)C1=C(N2CCOCC2)/C(=C/c2ccccc2)CC1)S(C)(=O)=O	-1.5%	-25.5%	-24.3%	8.2%
COc1ccc(CNCc2ccccc2[N+](=O)[O-])cc1OC	?	?	-24.1%	-15.5%
CCc1ccc(/C=C2\CN(CC)Cc3c2nc2ccccc2c3C(=O)O)cc1	2.51µM*	?	-10.7%	-11.1%
Nc1nc(Nc2ccccc2F)nc(N2CCCC2)c1[N+](=O)[O-]	11.4%	-2.0%	-6.9%	-9.8%
CCc1ccc(CNC(=O)c2nn(C)c3c2CS(=O)(=O)c2ccccc2-3)cc1	-7.2%	-2.0%	-12.3%	1.2%
O=C(COc1ccc(Cl)cc1)Nc1ccc2c(c1)CCCN2C(=O)c1cccnc1	/	-7.4%	/	/
COc1ccc(C2CC(=O)N3CN(c4ccccc4F)CSC3=C2C#N)cc1OC (stereo not given)	8.91µM*	?	29.9µM*	31.6µM*
Cc1ccc(CNC(=O)c2nn(C)c3c2CS(=O)(=O)c2ccccc2-3)cc1	10.2%	10.7%	29.9µM*	-26.2%
C=CCC(C)(NCc1ccccc1)c1ccc(C)cc1 (stereo not given)	16.1%	?	8.3%	7.1%
O=C(COC(=O)CCC(=O)c1ccc(Cl)cc1)NCc1ccco1	14.1µM*	?	-16.1%	-5.2%
SMILES	Sfp PPTase inh	12-LOX inh	PLK1 PBD inh	VDR inh
O=C(CCS(=O)(=O)c1ccc(Br)cc1)NCCc1ccccc1	16.4%	?	29.9µM*	17.9%
CN1C(=O)NC(c2ccc(O)cc2)C2=C1CN(c1ccc(O)cc1)C2=O (stereo not given)	22.2%	-3.1%	0.3%	-4.2%
COc1ccc(CCn2c(C)c(C(C)=O)c3cc(OC(=O)c4ccco4)ccc32)cc1OC	-11.5%	33.8%	23.8µM*	4.1%
COC(=O)[C@H](NC(=O)[C@@H]1[C@@H](NC(=O)NC(C)C)CCN1C(=O)c1cccn1C)C(C)C	/	2.2%[176 µM]	/	/
COc1ccc(C[C@H]2CN3C(=NC[C@@H]3Cc3ccccc3)N2CCNC(=O)c2ccc(C)c(Br)c2)cc1	31.6µM*	/	?	-33.3%
Cc1cccc(C2NC(=O)c3c(sc(C)c3C)N2)c1O (stereo not given)	89.1µM*	-16.6%	-20.6%	-1.6%
CC(NCCC(Cc1ccccc1)c1ccco1)c1ccccc1 (stereo not given)	6.6%	-2.8%	29.9µM*	-17.4%
CCOc1ccc(C(=S)N2CCN(CCO)CC2)cc1OC	/	-2.6%	/	/
O=C(c1ccccc1)N1Cc2[nH]cnc2C[C@H]1c1nc(-c2ccncc2)no1	/	42.6%[176 µM]	/	/
Cc1cccnc1NC(=S)NC(=O)c1cccs1	79.4µM*	?	-1.2%	7.9%
COCC(=O)Nc1c(C(=O)Nc2ccc(C)cc2)oc2ccccc12	/	-17.0%	/	-7.1%
COCCNC(=S)Nc1ccc(N2CCCCC2)cc1	12.6µM*	13.3%	3.77µM*	31.6µM*
